14 compounds from PubChem BioAssay can be followed below.

Experiment [1] in a line: inhibitors of TNFa-induced NFkB p65 translocation, primary screen, imaging, HUVEC, MLSMR starter and 10KST1 sets (AID 438;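 active means inhibition above 20% together with a positive visual image hit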;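 further: compound added about 3h40 before a 20 min TNFalpha stimulation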;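 on inhibition: signal is the nuclear over cytoplasmic p65 intensity ratio per well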). To be noted: HUVEC TNFa-induced p65 nuclear translocation; cell count: measured here: nuclei count (cytotoxicity indicator), at 2.08 µM; inhibition: at 2 µM, stronger effect = higher value, 0% TNFa-plus-vehicle, 100% no-TNFa wells.
The nature of experiment [2]: inhibitors of mutant huntingtin aggregation, primary screen, imaging, exon1htt(103Q)mCFP cells, high-content imaging (AID 483;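 active means visual image review flags a hit and inhibition of aggregation exceeds 20%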;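 further: compound exposure lasted 3 days before fixation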;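 on nuclei count: percent of the per-plate median nuclei count of sample wells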). To be noted: exon1htt(103Q)mCFP cell line, aggregate imaging, at 2 µM; inhibition of aggregation: stronger effect = higher value; nuclei count: measured here: cell count, toxicity.
Experiment [3] can be described thus: inhibitors of E-selectin induction by TNFa, primary screen, imaging, HUVEC, immunofluorescence, MLSMR starter and 10KST1 sets (AID 487;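 active means visually confirmed hit in the image check and inhibition above 20%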;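 on inhibition: signal is fraction of cell area covered by stained E-selectin grains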;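 on nuclei count: 100% = median nuclei count of all wells on the same plate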). The conditions noted are these: HUVEC TNFalpha-induced E-selectin immunofluorescence imaging, at 2 µM; inhibition: stronger effect = higher value; nuclei count: measured here: cell number, toxicity.
Experiment [4] concerns the target Voltage-gated potassium channel subunit beta-2 (Rattus norvegicus) (UniProt P62483). Briefly: KvBeta enzyme negative modulators, primary screen, biochemical, NADPH fluorescence (AID 622;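 active means fluorescence slope higher than the sample average by over 3 SD, cut at about -0.22 in these data, passing the limit was not always enough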;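 further: slope of raw intensity against log time taken from 70 to 1610 s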). To be noted: recombinant KvBeta, 4-cyanobenzaldehyde reduction, at 10 µM, stronger effect = higher value.
Experiment [5] shares this target. Briefly: KvBeta positive modulators, primary screen, biochemical, NADPH fluorescence (AID 623;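 active means NADPH fluorescence slope more negative than the mean of all samples by about 3 SD, 99.7% confidence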;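 further: fluorescence intensity change per second fitted from 20 to 320 s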). To be noted: Recombinant KvBeta, NADPH fluorescence decrease slope, 10 min; at 10 µM; stronger effect = lower value.
The target in experiment [6] is Alpha-2C adrenergic receptor (Homo sapiens) (UniProt P18825). The experiment can be described thus: modulators of alpha2C/GIRK thallium flux, primary screen, cell-based, HEK293 alpha2C/GIRK1/2 (AID 624;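 active means fluorescence slope after compound addition differing from the mean of all screened samples at 99.7% confidence, in either direction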;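 further: slope of fluorescence ratio to pre-addition baseline per second over 15 to 24 s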). To be noted: thallium flux BTC fluorescence, at 10 µM, actives lie on both sides.
Alpha-2C adrenergic receptor (Homo sapiens), sequence (P18825 whole entry, looked up): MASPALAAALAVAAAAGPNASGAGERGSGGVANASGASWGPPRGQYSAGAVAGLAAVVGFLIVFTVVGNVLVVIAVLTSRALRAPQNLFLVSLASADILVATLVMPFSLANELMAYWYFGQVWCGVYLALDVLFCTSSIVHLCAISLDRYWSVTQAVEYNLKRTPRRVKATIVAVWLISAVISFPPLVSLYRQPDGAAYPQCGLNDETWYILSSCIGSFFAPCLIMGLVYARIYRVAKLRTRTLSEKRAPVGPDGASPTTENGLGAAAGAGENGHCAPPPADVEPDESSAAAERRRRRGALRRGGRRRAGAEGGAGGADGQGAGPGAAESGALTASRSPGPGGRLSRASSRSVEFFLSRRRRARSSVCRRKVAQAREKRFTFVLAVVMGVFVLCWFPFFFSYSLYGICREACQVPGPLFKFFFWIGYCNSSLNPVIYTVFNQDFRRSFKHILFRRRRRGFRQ
The nature of experiment [7]: inhibitors of Sendai virus-induced IRF3 signaling, primary screen, TLR/RLR signaling modifier project, cell-based, Sendai virus stimulus, luciferase, 10K MLSCN set (AID 602276;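 active means inhibition at or above 50% at 10 µM; inactive means inhibition below 50%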;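 further: firefly luciferase from ISG56 promoter only with Renilla not read in this screen; 0% = Sendai virus plus DMSO and 100% = medium plus DMSO without virus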). The conditions noted are these: HEK293 RL24 IRF3 luciferase reporter, at 10 µM, stronger effect = higher value.
Experiment [8] can be described thus: inhibitors of poly I:C-induced TLR3 signaling, primary screen, cell-based, poly I:C stimulus, luciferase, 10K MLSCN set (AID 602277). The conditions noted are these: HEK293-TLR3 RL24 IRF3 luciferase reporter, at 10 µM, stronger effect = higher value.

Structures are written as SMILES. Active and inactive are the calls of the source.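 How the source made its calls, unless noted: active means inhibition of the reporter signal at or above 50%; inactive means inhibition below 50%.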

Voltage-gated potassium channel subunit beta-2 (Rattus norvegicus), sequence (P62483 whole entry, looked up): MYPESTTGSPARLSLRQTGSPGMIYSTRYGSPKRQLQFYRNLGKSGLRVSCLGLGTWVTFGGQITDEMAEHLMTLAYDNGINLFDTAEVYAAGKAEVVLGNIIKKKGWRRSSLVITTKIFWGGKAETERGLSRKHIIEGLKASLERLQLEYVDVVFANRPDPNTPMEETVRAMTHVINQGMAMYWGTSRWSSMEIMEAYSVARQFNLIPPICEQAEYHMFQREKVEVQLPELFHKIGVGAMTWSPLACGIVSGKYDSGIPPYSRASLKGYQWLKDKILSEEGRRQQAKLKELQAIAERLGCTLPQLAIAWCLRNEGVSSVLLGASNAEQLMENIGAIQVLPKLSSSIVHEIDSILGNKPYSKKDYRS

On to `C/C=C/Cn1c(SCCCc2ccccc2)nc2c1c(=O)[nH]c(=O)n2C`, for which the cell count in experiment [1] is 658. In addition, the inhibition in experiment [1] was -6.4% (inactive); in experiment [3], -13.9% (inactive); in experiment [7] it was 1.4% (inactive); in experiment [8], 5.27% (inactive). Besides, in experiment [2], the inhibition of aggregation is -13.8% (inactive). Also, the values for the nuclei count in experiment [2] and in experiment [3] were 101% and 102%, respectively. Further, the fluorescence slope in experiment [4] is -0.517 (inactive). For the same compound, the NADPH fluorescence slope in experiment [5] is -1.9e-05 (inactive). In addition, the slope in experiment [6] is 0.00629 (inactive).
Consider `CC(=O)c1ccccc1OCCn1nnc(-c2ccc(C)cc2)n1`, for which the cell count in experiment [1] is 556. The inhibition in experiment [1] was -13.7% (inactive); in experiment [3], -24.2% (inactive); in experiment [7], 12.9% (inactive); in experiment [8], 14% (inactive). In experiment [2], the inhibition of aggregation is -20.1% (inactive). In addition, the nuclei count was found to be 106% in experiment [2] and 109% in experiment [3]. Also, the fluorescence slope in experiment [4] was -0.487 (inactive). Also, in experiment [5], the NADPH fluorescence slope was -5.6e-05 (inactive). Besides, the slope in experiment [6] is 0.0055 (inactive).
With `CCOC(=O)c1c(C)[nH]c(C)c1C(=O)COC(=O)CNC(=O)c1ccc(OCC)cc1`, the cell count in experiment [1] is 708. Moreover, the inhibition in experiment [1] is -2.2% (inactive); in experiment [3], -19.4% (inactive); in experiment [7] it was 14.3% (inactive); in experiment [8] it was 28.6% (inactive). Also, the inhibition of aggregation in experiment [2] is 5.2% (inactive). For the same compound, the figures for the nuclei count in experiment [2] and in experiment [3] were 63.7% and 104%, respectively. The fluorescence slope in experiment [4] was -0.456 (inactive). For the same compound, the NADPH fluorescence slope in experiment [5] was 2.3e-05 (inactive). Besides, the slope in experiment [6] was 0.00496 (inactive).
Take `COc1ccccc1C(=O)NCCNC(=O)c1ccco1`: in experiment [1], the cell count was 388. Moreover, the inhibition in experiment [1] was 6.3% (inactive); in experiment [3] it was -78% (inactive); in experiment [7], -4.73% (inactive); in experiment [8] it was -9.5% (inactive). For the same compound, the inhibition of aggregation in experiment [2] is 5.6% (inactive). For the same compound, the nuclei count was found to be 110% in experiment [2] and 113% in experiment [3]. Further, in experiment [4], the fluorescence slope was -0.412 (inactive). Also, the NADPH fluorescence slope in experiment [5] is -4.6e-05 (inactive). The slope in experiment [6] was 0.00705 (inactive).
For the compound `O=C(NCc1cccnc1)c1ccccn1`, the cell count in experiment [1] is 354. The inhibition in experiment [1] is -11% (inactive); in experiment [3] it was -18.1% (inactive); in experiment [7] it was 3.99% (inactive); in experiment [8], -3.56% (inactive). Moreover, the inhibition of aggregation in experiment [2] is -7.8% (inactive). Moreover, the results for the nuclei count in experiment [2] and in experiment [3] were 113% and 108%, respectively. Besides, the fluorescence slope in experiment [4] is -0.466 (inactive). In experiment [5], the NADPH fluorescence slope is -4.5e-06 (inactive). Also, the slope in experiment [6] is 0.00661 (inactive).
In the case of `CCN(CC)CCCN1C(=O)C(=O)/C(=C(/O)c2ccc3c(c2)OCO3)C1c1ccccn1` (centres undefined), the cell count in experiment [1] is 621. Further, the inhibition in experiment [1] is 1.8% (inactive); in experiment [3] it was -18.3% (inactive); in experiment [7] it was -5.97% (inactive); in experiment [8], 12.1% (inactive). For the same compound, the inhibition of aggregation in experiment [2] is 21.9% (inactive). The figures for the nuclei count in experiment [2] and in experiment [3] were 85.9% and 90.7%, respectively. Besides, in experiment [4], the fluorescence slope is -0.495 (inactive). In addition, the NADPH fluorescence slope in experiment [5] is -4.9e-05 (inactive). Further, the slope in experiment [6] was 0.00526 (inactive).
On to `COc1cccc(CN2CCN(C(=O)CC(C)C)CC2)c1`, for which the cell count in experiment [1] was found to be 448. Also, the inhibition in experiment [1] was 2.2% (inactive); in experiment [3] it was -45.8% (inactive); in experiment [7] it was 10.5% (inactive); in experiment [8] it was 4.9% (inactive). For the same compound, the inhibition of aggregation in experiment [2] is -3.8% (inactive). Besides, the nuclei count in experiment [2] worked out at 118%; in experiment [3], 132%. Also, the fluorescence slope in experiment [4] is -0.241 (inactive). In experiment [5], the NADPH fluorescence slope was 2.2e-06 (inactive). Further, the slope in experiment [6] was 0.00544 (inactive).
Regarding `O=C(NCCN1C(=O)C2C3C=CC(C3)C2C1=O)N1CCCCC1` (centres undefined), the cell count in experiment [1] was 584. The inhibition is -7.6% (inactive) in experiment [1], 3.5% (inactive) in experiment [3], -6.07% (inactive) in experiment [7] and 20.6% (inactive) in experiment [8]. Also, in experiment [2], the inhibition of aggregation was 0.9% (inactive). Moreover, the figures for the nuclei count in experiment [2] and in experiment [3] were 104% and 99.5%, respectively. The fluorescence slope in experiment [4] is -0.604 (inactive). Also, the NADPH fluorescence slope in experiment [5] was -3.7e-05 (inactive). The slope in experiment [6] is 0.00723 (inactive).
Turning to `CC1CCCCC1NC(=O)C1CCN(C(=O)NC2CCCCC2)CC1` (centres undefined), the cell count in experiment [1] was 172. Further, the inhibition is -4.9% (inactive) in experiment [1], 2.1% (inactive) in experiment [3], 13.5% (inactive) in experiment [7] and 28.2% (inactive) in experiment [8]. In addition, the inhibition of aggregation in experiment [2] was 20.6% (inactive). In addition, the nuclei count in experiment [2] was 71.9%; in experiment [3], 79.8%. Further, the fluorescence slope in experiment [4] was -0.448 (inactive). The NADPH fluorescence slope in experiment [5] was -4.6e-05 (inactive). Moreover, the slope in experiment [6] was 0.00366 (inactive).
For `COc1cccc(-n2ccnc2SCC(=O)N2CCc3ccccc32)c1`, the cell count in experiment [1] is 565. Further, the inhibition in experiment [1] is -7.6% (inactive); in experiment [3] it was 1.1% (inactive); in experiment [7] it was -3.01% (inactive); in experiment [8], -5.47% (inactive). Moreover, the inhibition of aggregation in experiment [2] is 3% (inactive). Further, the nuclei count in experiment [2] stood at 108%; in experiment [3] it was 89.7%. In addition, the fluorescence slope in experiment [4] was -0.536 (inactive). The NADPH fluorescence slope in experiment [5] was -1e-05 (inactive). In addition, the slope in experiment [6] was 0.00609 (inactive).
Consider `O=C(Nc1ccc(NC(=O)c2ccco2)nc1)c1cccnc1`, for which, in experiment [1], the cell count is 505. For the same compound, the inhibition in experiment [1] was 19.2% (inactive); in experiment [3], 1% (inactive); in experiment [7] it was -21.2% (inactive); in experiment [8], -50% (inactive). Also, the inhibition of aggregation in experiment [2] is -0.5% (inactive). Besides, the values for the nuclei count in experiment [2] and in experiment [3] were 93.2% and 89.3%, respectively. The fluorescence slope in experiment [4] was -0.472 (inactive). In addition, the NADPH fluorescence slope in experiment [5] is -2.2e-05 (inactive). In addition, in experiment [6], the slope is 0.00492 (inactive).
`COCCN(Cc1cc2cccc(C)c2[nH]c1=O)C(=O)c1ccccc1`: the cell count in experiment [1] worked out at 298. Besides, the inhibition in experiment [1] is -22.3% (inactive); in experiment [3], -23.9% (inactive); in experiment [7] it was 7.15% (inactive); in experiment [8], 16.3% (inactive). Besides, in experiment [2], the inhibition of aggregation is 3.6% (inactive). In addition, the nuclei count came to 91.8% in experiment [2] and 124% in experiment [3]. The fluorescence slope in experiment [4] is -0.372 (inactive). The NADPH fluorescence slope in experiment [5] was -5.9e-05 (inactive). For the same compound, in experiment [6], the slope was 0.00564 (inactive).
On to `COc1ccc(-c2noc(-c3ccccc3C(=O)Nc3cccnc3)n2)cc1OC`, for which, in experiment [1], the cell count turned out to be 395. Further, the inhibition in experiment [1] is -5.7% (inactive); in experiment [3] it was -57.8% (inactive); in experiment [7], 1.54% (inactive); in experiment [8], 0.376% (inactive). In addition, the inhibition of aggregation in experiment [2] was -13.9% (inactive). In addition, the nuclei count in experiment [2] came out at 103%; in experiment [3], 115%. Moreover, the fluorescence slope in experiment [4] was -0.458 (inactive). Besides, in experiment [5], the NADPH fluorescence slope was -3.1e-05 (inactive). The slope in experiment [6] is 0.00579 (inactive).
For `C=CCN(C(=O)CNS(=O)(=O)c1ccccc1)C(C(=O)NCCOC)c1ccncc1` (centres undefined), the cell count in experiment [1] came out at 543. In addition, the inhibition in experiment [1] is -18.3% (inactive); in experiment [3] it was 7.6% (inactive); in experiment [7], 11% (inactive); in experiment [8] it was 5.34% (inactive). Also, the inhibition of aggregation in experiment [2] is 18.4% (inactive). The nuclei count in experiment [2] turned out to be 93.8%; in experiment [3], 80.2%. In experiment [4], the fluorescence slope is -0.478 (inactive). Moreover, the NADPH fluorescence slope in experiment [5] is 3.8e-06 (inactive). In addition, the slope in experiment [6] is 0.00567 (inactive).
